# Bioassay records deposited in PubChem by The Scripps Research Institute Molecular Screening Center.
# CHRM1 PAM = positive allosteric modulators of human M1 muscarinic receptor. AID 588819. hit rate 0.088% among 360,000. activation, % at 3 µM. CHO-K1 hM1, Fluo-8 calcium fluorescence, ACh EC20; 0% = ACh EC20, 100% = maximal ACh. P11229; in the data active = activation above about 19%, passing the limit was not always enough
# Target sequence (P11229 whole entry, looked up): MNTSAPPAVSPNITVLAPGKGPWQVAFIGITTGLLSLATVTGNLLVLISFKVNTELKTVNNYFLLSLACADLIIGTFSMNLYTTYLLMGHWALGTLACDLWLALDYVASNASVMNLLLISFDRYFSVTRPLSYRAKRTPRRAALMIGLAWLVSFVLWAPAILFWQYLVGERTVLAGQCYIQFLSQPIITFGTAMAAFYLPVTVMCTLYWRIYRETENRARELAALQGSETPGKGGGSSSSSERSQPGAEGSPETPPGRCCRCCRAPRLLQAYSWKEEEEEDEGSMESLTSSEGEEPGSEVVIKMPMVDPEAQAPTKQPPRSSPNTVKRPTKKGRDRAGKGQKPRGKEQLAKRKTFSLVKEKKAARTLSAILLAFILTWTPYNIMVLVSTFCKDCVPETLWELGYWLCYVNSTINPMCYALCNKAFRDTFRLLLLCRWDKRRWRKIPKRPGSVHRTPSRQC
# M1 ag parental = nonselective activator or artifact in parental CHO-K1 cells; Fluo-8 calcium fluorescence; scaled to maximal ATP response, vehicle zero; activation, % at 3 µM; hit rate 0.48% among 360,000; AID 602248; in the data active = activation above about 15%;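 note: untransfected CHO-K1 host cells lacking M1 receptor as counterscreen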
# CHRM1 agonist = activates human CHRM1 receptor | hit rate 0.33% among 360,000 | activation, % at 3 µM | P11229 | CHO-K1 hM1, Fluo-8 calcium fluorescence, agonist mode; 0% DMSO, 100% acetylcholine EC100;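 active = activation above the run's mean compound activation plus 3 SD, cut at about 16% in these data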;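 note: peak over basal fluorescence ratio within a 140 s kinetic read after compound addition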
# CHRM1 antagonist = antagonists of human M1 muscarinic receptor. P11229. CHO-K1 hM1, Fluo-8 calcium fluorescence, ACh EC80 antagonist. inhibition, % at 3 µM. hit rate 1.3% among 360,000;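 active = percent inhibition above its own plate's cutoff, namely the mean of that plate's compound wells plus 3 SD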;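 note: peak over basal fluorescence ratio during 140 s after agonist addition; 0% = ACh EC80 plus DMSO and 100% = DMSO alone without agonist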
# M1 PAM parental = counter-screen for M1 PAMs: effect in parental CHO-K1 cells; ATP EC20, Fluo-8 calcium fluorescence; 0% at ATP EC20, 100% at ATP max; activation, % at 3 µM; hit rate 0.02% among 360,000;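 active = activation above the run cutoff, the mean activation of all test compounds plus 3 SD, cut at about 40% in these data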;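 note: peak over basal fluorescence ratio in a 140 s read after ATP addition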
# CHO-K1 Ca antag = M1 antagonist counterscreen hit in parental CHO-K1 cells | hit rate 0.6% among 360,000 | AID 602250 | inhibition, % at 3 µM | ATP-induced calcium, Fluo-8 fluorescence;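 active = inhibition above a per-plate cutoff, the plate's mean sample inhibition plus 3 SD, cut at about 24% in these data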;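 note: 0% = DMSO plus EC80 ATP and 100% = DMSO alone without ATP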
# An asterisk follows results filed as active. In the library only some 2.4% were active in any assay of this set; here they are far more common.
SMILES,CHRM1 PAM,M1 ag parental,CHRM1 agonist,CHRM1 antagonist,M1 PAM parental,CHO-K1 Ca antag
CC1CCN(c2nc3ccccc3n2CC(=O)c2ccccc2)CC1,-22.7,0.2,-5.2,66.9*,2.9,0.9
CCN(CC)C(=O)C1c2ccccc2Oc2ccccc21,-0.7,27.3*,17.6*,5.2,5.7,1.7
CCCC#Cc1cnc2c(c1)C(=O)N([C@H](C)CO)C[C@H](C)[C@@H](CN(C)C(=O)CCN1CCCCC1)O2,-25.3,0.2,-11.1,45.4*,0.9,-0.8
O=C(Nc1ccc(OCC(F)(F)C(F)F)c(C(F)(F)F)c1)c1ccc(Cl)cc1,-23.4,3.5,0.9,36.3*,-1.3,4.9
CCOC(=O)C1(CC2CC2)CCN(Cc2cn(C)c3ccccc23)CC1,-23.7,3.4,-11.1,32.5*,13.3,3.5
Cc1ccccc1C(=O)Oc1cc(N)n(S(C)(=O)=O)n1,6.8,-0.6,-4.6,-4.2,-14.9,24.2*
CC(=O)c1ccc(N2CCN(S(=O)(=O)c3cccc4nsnc34)CC2)cc1,1.4,-0.3,-2.3,8.3,-17.1,24.2*
COc1ccc(C(=O)C2CCCN(S(=O)(=O)c3ccc(C(C)=O)cc3)C2)c(C)c1 (stereo not given),-18.8,16.3*,4.0,42.6*,-9.3,11.3
CC(C)(C)S(=O)N1Cc2cc(CO)ccc2[C@H]1CCO (stereo not given in full),14.0,-0.2,0.1,-20.1,-8.1,1.9
CC1CN(C)C(C)C/C1=N\Oc1ccc([N+](=O)[O-])cc1 (stereo not given),1.0,0.4,-11.8,0.6,-4.6,1.1
Cc1ccc(-n2c(N)cc(=O)nc2SCC(=O)NC2CCCCC2)cc1C,12.4,0.6,-0.9,-1.1,-3.7,10.1
COCC(=O)N1CCC(c2nc3ccccc3[nH]2)CC1,0.0,0.6,20.4*,-4.8,-2.0,-8.3
Cn1c(=O)c(NCCO)c2c3c(cccc31)C(=O)c1ccccc1-2,-15.7,33.7*,70.1*,5.7,-3.3,18.3
CC(NCCN(C)C)C1CCC2C3CCc4cc(O)ccc4C3CCC12C (stereo not given),5.2,8.8,-4.3,-6.0,22.3,-12.5
O=C(Cn1cnc([N+](=O)[O-])n1)NCCO,2.7,0.0,0.8,-14.8,26.5,-5.8
O=C(CN1CCC(N2CCCCC2)CC1)N1CCCc2ccccc21,-0.6,-0.2,-5.0,3.7,3.0,-0.8
CCc1ccccc1NC(=O)NC1CC2CCC(C1)N2Cc1cccs1 (stereo not given),-31.5,0.4,-12.8,45.0*,6.5,-19.5
Cn1nc(C(C)(C)C)cc1C(=O)N1CCCC(C)(C(=O)NS(=O)(=O)C2CC2)C1 (stereo not given),1.4,0.0,1.7,-3.2,-11.1,13.4
O=C(COC(=O)/C=C/c1ccc(Cl)c(Cl)c1)NC1CCCC1,15.1,1.2,0.3,-19.1,13.6,-2.4
O=C1NC(=S)N/C1=C\c1ccccc1OCc1ccc(C(=O)O)cc1,11.1,-0.1,34.0*,-20.3,9.9,-11.5
O=C(Nc1nnc(-c2ccccc2Cl)o1)c1nc2ccccc2s1,-6.4,47.9*,73.8*,0.6,-0.3,-0.1
COc1ccc(N2C(=O)[C@H]3CCC=C[C@H]3[C@@H]2c2ccccc2Br)cc1,-26.6,-0.4,-7.9,47.4*,-11.6,2.9
O=c1c2cc(F)ccc2sn1-c1ccccc1Cl,-1.4,0.4,-1.3,-4.4,4.5,3.6
COc1ccc(CCNC(=O)c2ccc(CS(=O)(=O)c3ccc(C)cc3)o2)cc1OC,-1.9,5.8,1.6,5.8,-19.0,-8.9
CCC(C)NC(=O)CCSc1ccc(C)cc1 (stereo not given),-4.0,-0.2,-2.7,3.3,18.6,-7.7
SMILES,CHRM1 PAM,M1 ag parental,CHRM1 agonist,CHRM1 antagonist,M1 PAM parental,CHO-K1 Ca antag
CC1CCCCC1NC(=O)CSc1nnc(-c2ccco2)n1N (stereo not given),-1.8,0.1,-1.5,-11.2,-1.9,2.3
Cc1c(C(=O)N2CCN(c3ccccc3)CC2)sc2ncnc(N3CCN(c4ccccn4)CC3)c12,2.9,2.5,-2.8,-3.3,0.9,-13.1
CCC(C(=O)Nc1ccc(C)cc1)c1ccccc1 (stereo not given),-2.3,0.8,-3.2,7.5,8.2,-8.0
Cc1cc(C)c(S(=O)(=O)Cc2ccccc2)c(Cl)n1,-0.7,1.1,-2.9,1.4,-4.0,-9.3
O=C(COc1ccccc1C(=O)O)Nc1nc2ccc([N+](=O)[O-])cc2s1,-9.9,13.0,4.5,26.4*,3.9,11.2
O=C(Nc1ccn(CCCN2CCN(Cc3ccc(F)cc3)CC2)c(=O)n1)OCc1ccccc1,-25.9,1.2,-9.8,39.4*,4.7,3.4
O=C(Cc1cccc(NC(=O)C2CCCN(C(=O)C3CCCC3)C2)c1)Nc1ccc(C(=O)N2CCCCC2)cc1 (stereo not given),0.8,0.1,-5.1,-7.2,10.1,-2.1
COc1ccc(OC)c(NC(=O)C2C3C=CC(C3)C2C(=O)NCc2cccnc2)c1 (stereo not given),-6.1,0.4,-5.9,4.1,17.8,-8.4
CCOc1ccc(/C=N/NC(=O)c2nnn(-c3nonc3N)c2-c2cccs2)cc1,-2.0,33.9*,44.4*,27.4,14.8,0.1
COc1ccc(N2CC(NC(=O)N3CCN(c4ccccc4)CC3)CC2=O)cc1 (stereo not given),4.0,16.0*,-3.2,-6.0,19.5,-5.0
Oc1ccccc1N1CCN(CC(O)COC2CCCc3ccccc32)CC1 (stereo not given),-29.4,1.6,-11.0,39.3*,-8.5,1.3
CN(CC(=O)NCc1ccco1)C(=O)C1CC(=O)N(c2ccc3c(c2)OCCO3)C1 (stereo not given),28.2*,0.0,1.9,-21.0,10.4,-16.9
CSc1ccccc1-c1ccc2nccn2c1,-25.1,0.6,-8.8,34.9*,-4.4,19.3
CC1CC(C)(C)CC2(C1)NC(=O)N(CC(=O)Nc1cc([N+](=O)[O-])ccc1F)C2=O (stereo not given),-3.0,0.1,-4.1,2.0,8.8,-7.1
COc1cccc(CN2CCN(Cc3[nH]c4ccccc4c3C)CC2CCO)c1 (stereo not given),3.3,21.7*,-6.8,-0.9,-0.8,-0.2
c1ccc2cc(CNCc3cccc4ccccc34)ccc2c1,0.8,8.3,1.9,1.1,25.3,-15.8
COc1cc2c(cc1OC)CN(C(=O)Nc1ccccc1Cl)CC2,11.2,1.8,2.5,-16.9,1.5,4.1
Cc1ccccc1NC(=O)Nc1ccc(C(F)(F)F)cc1,-20.5,11.4,-5.3,13.5,-8.6,24.1*
CN(C(=O)c1cccc(NC(=O)Cc2ccc([N+](=O)[O-])cc2)c1)C1CC1,0.4,0.3,-7.9,8.4,-11.0,17.3
COc1ccc(OC)c(/C=C2/Sc3ccccc3C2=O)c1,-13.5,37.7*,25.0*,31.2,-5.9,34.6*
CN(C)c1ccc(C(=O)C=Cc2ccc([N+](=O)[O-])cc2)cc1,2.1,0.4,-1.4,-5.8,1.8,-4.7
CCC(C)NC(=O)c1c(N)n(/N=C/c2cccnc2)c2nc3ccccc3nc12 (stereo not given),14.4,-0.7,-0.6,0.3,-3.6,25.1*
O=C(CN1CCN(c2ncc(C(F)(F)F)cc2Cl)CC1)N1CCN(c2ncc(C(F)(F)F)cc2Cl)CC1,-5.5,0.8,-0.4,-5.6,12.6,-7.7
